# Test results reported in the supplement of paper PMC4894684.
# Structures can show the parent of a compound that is named as a salt. ± gives the standard deviation of the averaged measurements.
# Tested on: Toxoplasma gondii RH (in HFF)
# Assay: parasite growth relative to the screen mean (all compounds = 100%); higher = less inhibition of parasite growth
# Settings: 5 µM; 72 h; oxygen 21 %
# How it was run: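 Library compounds (10 mM DMSO stocks) were pin-transferred to 5 µM final onto confluent human foreskin fibroblasts in 96-well plates, then infected within 2 h with RH β-Gal–GFP Toxoplasma (MOI 1:5) and grown 72 h at 21% O2. Parasite number came from a CPRG β-Gal assay against in-plate standard curves. Growth is expressed relative to the screen mean (all compounds = 100%), averaged over two screens. Uninfected host-cell viability was checked by CellTiter-Blue.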
row,Structure (SMILES),parasite growth [%]
1,CCCN(CCC)[C@@H]1CCc2c(OC)cccc2[C@@H]1C [(+)-UH 232 maleate],115 ± 20
2,C[C@H]1CCC/C=C/[C@@H]2C[C@H](O)C[C@H]2[C@H](O)/C=C/C(=O)O1 [Brefeldin A],< 0
3,C[C@H](Cc1ccc(OCC(=O)O)cc1)NC[C@H](O)c1cccc(Cl)c1,90.6 ± 30
4,COc1ccc(CCN2CCC(Nc3nc4ccccc4n3Cc3ccc(F)cc3)CC2)cc1 [Astemizole],< 0
5,c1ccc2sc(C3(N4CCCCC4)CCCCC3)cc2c1 [BTCP maleate],64.9 ± 4.1
6,CC(=O)NCCc1c[nH]c2ccccc12 [N-Acetyltryptamine],146 ± 7.5
7,Clc1cccc(SC2CCNCC2)n1 [Anpirtoline hydrochloride],76.4 ± 27
8,S=C=Nc1cccc(C2(N3CCCCC3)CCCCC2)c1 [Metaphit],51.3 ± 6
9,C[N+]1(C)CCc2cc3c(cc2[C@H]1[C@@H]1OC(=O)c2c1ccc1c2OCO1)OCO3 [(-)-Bicuculline methiodide],108 ± 8.7
10,CCNC(=O)[C@H]1O[C@@H](n2cnc3c(N)ncnc32)[C@H](O)[C@@H]1O,93 ± 12
11,Cc1[nH]c2ccc(O)cc2c1CCN [2-Methyl-5-hydroxytryptamine hydrochloride],139 ± 37
12,Cc1ncc(CN2CC=C(c3ccccc3)CC2)c(N)n1,135 ± 13
13,CCOC(=O)c1cncn1[C@H](C)c1ccccc1 [Etomidate],114 ± 17
14,NCCc1c[nH]c2ccc(O)cc12 [Serotonin],106 ± 15
15,Cc1onc(O)c1C[C@H](N)C(=O)O,113 ± 34
16,CN1CCC(c2c[nH]c3ccc(O)cc23)CC1,177 ± 16
17,Cc1nnc2ccc(-c3cccc(C(F)(F)F)c3)nn12,126 ± 14
18,N=C(N)NN [Aminoguanidine hydrochloride],124 ± 28
19,CN1c2ccccc2C(NCCCCCCC(=O)O)c2ccc(Cl)cc2S1(=O)=O (centres undefined) [Tianeptine],98.7 ± 16
20,NCC(O)c1ccc(O)cc1 (centres undefined) [Octopamine hydrochloride],76.6 ± 12

row,Structure (SMILES),parasite growth [%]
1,O=C1NC(=O)c2c1c1c3ccccc3[nH]c1c1[nH]c3ccccc3c21 [Arcyriaflavin A],21.1 ± 14
2,C[N+](C)(C)CC#CCN1CCCC1=O [Oxotremorine M],172 ± 41
3,C/C(O)=C(\C#N)C(=O)Nc1cc(Br)ccc1Br,130 ± 7.2
4,O=C(O)CCC(CP(=O)(O)O)C(=O)O (centres undefined) [PMPA (NAALADase inhibitor)],126 ± 9.3
5,Cn1cc(C(=O)C(=O)N[C@H]2CN3CCC2CC3)c2ccccc21,96.5 ± 6.7
6,C[N+]1(C)CCc2cc3c(cc2[C@H]1[C@@H]1OC(=O)c2c1ccc1c2OCO1)OCO3 [(-)-Bicuculline methochloride],120 ± 37
7,O=C1/C(=C/c2ccccc2)C[C@@]2(O)[C@H]3Cc4ccc(O)c5c4[C@@]2(CCN3CC2CC2)[C@H]1O5 [BNTX maleate],< 0
8,O=Cc1cn(Cc2ccc(Cl)cc2)c2ccccc12 [Oncrasin 1],113 ± 44
9,O=C(O)c1nn(Cc2ccc(Cl)cc2Cl)c2ccccc12 [Lonidamine],77.9 ± 20
10,COc1ccc(C(=O)c2c(C)n(CCN3CCOCC3)c3cc(I)ccc23)cc1,149 ± 18
11,C[C@H](N)Cn1ccc2cc(F)c(Cl)cc21 [Ro 60-0175 fumarate],115 ± 28
12,Oc1ccc2c3c1O[C@H]1c4oc5ccccc5c4C[C@@]4(O)[C@@H](C2)N(CC2CC2)CC[C@]314 [Naltriben mesylate],127 ± 55
13,C=CCN1CC[C@]23c4c5ccc(O)c4O[C@H]2/C(=N/NC(=O)c2ccccc2)CC[C@@]3(O)[C@H]1C5 [Naloxone benzoylhydrazone],108 ± 34
14,CC(CN)CC(=O)O (centres undefined) [3-Methyl-GABA],119 ± 4.7
15,CC(C)(C)NCC(O)COc1cccc2[nH]c(C#N)cc12 (centres undefined) [Cyanopindolol hemifumarate],130 ± 6.7
16,O=C(O)Cc1cccnc1C(=O)O [Homoquinolinic acid],85.7 ± 1.6
17,CC(C)C[C@@H](N)C1(c2ccc(Cl)cc2)CCC1,111.4 ± 0.42
18,O=C(N[C@H]1CN2CCC1CC2)c1ccc(Cl)cc1,146 ± 25
19,CN1Cc2ccccc2[C@@H]2c3cccc4[nH]cc(c34)C[C@H]21,132 ± 9.8
